# Measured values: PubChem BioAssay (NCATS)
# Results filed as inconclusive are left out. Where a call stands in place of a potency, no number is given. Activity calls are given as the source filed them. Unless noted, calls follow the shape of the dose curve; as a rule, active = well fitted curve in the direction sought with a large enough effect; inconclusive = small, poorly fitted or top-dose-only effect, or another doubt; inactive = no such curve, though single readings can be large; an effect the other way counts as inactive or inconclusive.
# Assays:
# [1] = qHTS for Inhibitors of Plasmodium falciparum (CP250) proliferation (AID 504320)
# In short: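 Erythrocytes infected with P. falciparum line (0.3% parasitemia, 2.5% hematocrit final) incubated with compounds 72 h at 37 °C, 5% CO2; SYBR Green lysis buffer added, fluorescence read next day. Normalized to 0.29 uM artemisinin and DMSO.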
# [2] = biological target: Atrial natriuretic peptide receptor 1 (Homo sapiens) (UniProt P16066); assay: Natriuretic polypeptide receptor (hNpr1) antagonism - Pilot CMLD screen (AID 1347052; calls by dose curve;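 also: HEK293 cells with hNpr1 stimulated by hNppA peptide at 0.1 nM; cGMP level read as GloSensor luciferase luminescence after agonist stimulation; series mostly up to about 9.2 µM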)
# Chain of Atrial natriuretic peptide receptor 1 (Homo sapiens) (P16066 whole entry, looked up): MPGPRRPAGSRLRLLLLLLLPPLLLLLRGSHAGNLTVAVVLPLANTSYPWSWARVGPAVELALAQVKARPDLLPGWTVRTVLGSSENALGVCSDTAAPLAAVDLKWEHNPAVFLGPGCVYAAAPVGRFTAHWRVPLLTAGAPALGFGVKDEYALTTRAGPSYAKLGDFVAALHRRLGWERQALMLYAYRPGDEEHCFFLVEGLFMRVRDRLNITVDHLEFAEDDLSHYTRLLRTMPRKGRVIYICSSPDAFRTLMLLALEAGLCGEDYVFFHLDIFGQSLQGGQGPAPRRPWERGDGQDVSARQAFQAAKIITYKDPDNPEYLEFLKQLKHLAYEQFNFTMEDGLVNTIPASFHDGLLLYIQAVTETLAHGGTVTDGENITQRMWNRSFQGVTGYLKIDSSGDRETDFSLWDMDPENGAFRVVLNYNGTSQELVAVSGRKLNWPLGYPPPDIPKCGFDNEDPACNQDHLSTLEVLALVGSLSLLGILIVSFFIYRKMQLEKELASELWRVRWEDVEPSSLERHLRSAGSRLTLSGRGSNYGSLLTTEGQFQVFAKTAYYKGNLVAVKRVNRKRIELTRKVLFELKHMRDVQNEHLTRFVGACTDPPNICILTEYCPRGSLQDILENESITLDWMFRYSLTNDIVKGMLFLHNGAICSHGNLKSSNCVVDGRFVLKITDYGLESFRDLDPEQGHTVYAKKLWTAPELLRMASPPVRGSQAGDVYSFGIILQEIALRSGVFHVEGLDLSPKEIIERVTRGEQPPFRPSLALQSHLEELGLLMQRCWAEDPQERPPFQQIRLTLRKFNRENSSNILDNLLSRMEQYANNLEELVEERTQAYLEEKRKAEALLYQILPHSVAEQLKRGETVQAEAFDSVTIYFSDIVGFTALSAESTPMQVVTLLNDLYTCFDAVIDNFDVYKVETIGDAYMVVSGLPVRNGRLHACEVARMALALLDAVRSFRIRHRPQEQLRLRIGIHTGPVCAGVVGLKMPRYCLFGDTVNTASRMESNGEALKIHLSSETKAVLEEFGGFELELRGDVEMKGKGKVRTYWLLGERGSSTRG
# [3] = biological target: Furin (Homo sapiens) (UniProt P09958); assay: Furin counterscreen qHTS for Zika virus inhibitors (AID 1347149); also: nearly all actives have a fitted effect of over 70% in size; also: potency is read from the fitted curve at half-maximal effect
# Chain of Furin (Homo sapiens) (P09958 whole entry, looked up): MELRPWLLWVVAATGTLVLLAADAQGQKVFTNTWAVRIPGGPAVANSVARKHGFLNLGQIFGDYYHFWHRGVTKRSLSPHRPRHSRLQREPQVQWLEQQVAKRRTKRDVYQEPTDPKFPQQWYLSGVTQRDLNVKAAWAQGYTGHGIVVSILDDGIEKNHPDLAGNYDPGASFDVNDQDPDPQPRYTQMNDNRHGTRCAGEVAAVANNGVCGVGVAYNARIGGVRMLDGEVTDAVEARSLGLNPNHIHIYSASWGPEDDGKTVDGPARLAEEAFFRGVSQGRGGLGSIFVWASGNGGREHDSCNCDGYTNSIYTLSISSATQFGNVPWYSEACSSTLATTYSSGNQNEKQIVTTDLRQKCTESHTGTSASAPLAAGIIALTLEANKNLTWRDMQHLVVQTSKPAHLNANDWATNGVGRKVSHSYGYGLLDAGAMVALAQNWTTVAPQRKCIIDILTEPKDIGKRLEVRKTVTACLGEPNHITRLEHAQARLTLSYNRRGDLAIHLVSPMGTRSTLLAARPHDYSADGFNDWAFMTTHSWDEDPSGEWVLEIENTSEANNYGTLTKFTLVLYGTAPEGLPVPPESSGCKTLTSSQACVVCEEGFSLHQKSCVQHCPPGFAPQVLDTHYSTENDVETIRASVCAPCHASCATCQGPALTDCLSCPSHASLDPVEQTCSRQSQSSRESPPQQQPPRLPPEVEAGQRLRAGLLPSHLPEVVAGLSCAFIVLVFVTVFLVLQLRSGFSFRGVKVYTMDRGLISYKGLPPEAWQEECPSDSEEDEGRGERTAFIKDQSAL
# In short: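 Fluorogenic cleavage of BOC-RVRR-AMC (2 microM final, Km ~15 µM) was monitored (ex 340, em 450 nm) at 37C after 15 min RT preincubation of 5 nM furin with compounds in HEPES pH 7.0 buffer with CaCl2 and Triton X-100. Percent inhibition was fitted to a 4-parameter Hill curve.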
# [4] = test system: Zika virus NS2B-NS3 protease (linked construct); assay: Confirmatory screen NINDS AMC qHTS for Zika virus inhibitors (AID 1347152);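 also: AMC fluorescence gain from cleaved Bz-Nle-KRR-AMC substrate over 15 min; top concentration of the series differs between compounds; nearly all actives have a fitted effect of over 70% in size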
# In short: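 Enzyme (1 nM, linked construct) was preincubated with compound for 15 minutes at room temperature in 10 mM Tris-HCl pH 8.0 with 0.01% Tween 20. Bz-Nle-Lys-Arg-Arg-AMC was then added to 10 microM, and AMC fluorescence was recorded immediately and after 15 minutes.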
# [5] = test system: Zika virus NS2B-NS3 protease (unlinked complex); assay: Confirmatory screen GU AMC qHTS for Zika virus inhibitors (AID 1347153); also: nearly all actives have a fitted effect of over 70% in size
# In short: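 Unlinked enzyme 25 nM, Tris pH 8.0/0.01% Tween 20; cpd 15 min RT, dark; + AMC substrate 10 µM (Km 18.3 µM); 340/450 nm read at t0 and 15 min; % inhibition → 4-param fit.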
# [6] = ZIKV-mCherry secondary qHTS for Zika virus inhibitors (AID 1347158); also: top concentration of the series differs between compounds
# In short: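 Vero cells, 5,000/well, plated overnight at 37 °C, then compound added and infected with recombinant ZIKV-mCherry at MOI 1 for 48-72 h. PFA-fixed, Hoechst nuclear stain, high-content imaging; cells with mCherry intensity above 450 RFU scored infected, reported as percent infection.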
# [7] = Tertiary RLuc qRT-PCR qHTS assay for Zika virus inhibitors (AID 1347169); also: top concentration of the series differs between compounds; nearly all actives have a fitted effect of over 55% in size
# In short: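 Vero, 1,000 cells/well, o/n 37 C; cpd pinned in DMSO; ZIKV-RLuc Cambodian, MOI 1-2, 48-72 h 37 C; live-cell RLuc substrate, lum read at 1-1.5 h.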
smiles,measurement,setting,value
COc1ccc2c(c1)[C@@]1(OCCC=C[C@@H]1C)C(=O)N2Cc1ccccc1C(F)(F)F,Potency,[1],inactive
same,Potency,[2],inactive
CCOC(=O)CN1C(=O)[C@]2(O[C@H](COc3ccccc3)CC3=CCCC32)c2c(Br)cccc21 (some centres undefined),Potency,[1],inactive
same,Potency,[2],inactive
C[C@@H]1CC[C@H]2C(=O)N(CC3CCCCC3)C[C@H](O)CN2[C@@H]1c1ccc(Br)cc1,Potency,[1],inactive
same,Potency,[2],inactive
NC(N)=Nc1ccc(O[C@H]2C[C@@H](Oc3ccc(N=C(N)N)cc3)[C@H](N=C(N)N)C[C@@H]2N=C(N)N)cc1,Potency,[3],1.26 µM (active)
Cc1c(NS(=O)(=O)c2ccccc2)cc(C(C)C)c(O)c1S(=O)(=O)c1ccc(Cl)cc1,Potency,[3],inactive
Cc1ccc(C(=O)Nc2ccc(C(=O)OCc3cc(=O)n4c5c(sc4n3)CCCC5)cc2)cc1,Potency,[3],41.8 µM (active)
C=CCN1c2ccccc2[C@]23CCC(=O)N(Cc4cc(OC)c(OC)c(OC)c4)C2=NC(C(=O)OC)=C(C(=O)OC)[C@H]13,Potency,[1],inactive
same,Potency,[2],inactive
N#Cc1ccc2c(c1)C[C@]1(c3ccsc3)Oc3c(c(=O)oc4ccc(F)cc34)[C@@H]2O1,Potency,[1],inactive
same,Potency,[2],inactive
CC1=C[C@@H](COCc2ccccc2)O[C@@]2(C1)C(=O)N(Cc1ccccc1C(F)(F)F)c1ccccc12,Potency,[1],inactive
same,Potency,[2],inactive
O=C(CSc1ncccc1C(=O)Oc1ccccc1Cl)Nc1ccc(C(F)(F)F)cc1Cl,Potency,[3],inactive
CCN1C(=NCC(C)C)NC(c2cccc(F)c2)C(C(=O)OC)=C1C (centres undefined),Potency,[1],inactive
same,Potency,[2],inactive
COc1cc2c(c(OC)c1OC)CC(c1ccccc1)=C(c1ccccc1)CC2NC(=O)C(F)(F)F (centres undefined),Potency,[1],inactive
same,Potency,[2],inactive
C[C@]12C[C@@](C)(C=C1C=Cc1ccccc1)C(=O)C[C@H]2c1ccccc1,Potency,[1],inactive
same,Potency,[2],inactive
CCCCCCCCCC(=O)N[C@H](CCCN=C(N)N)C(=O)N[C@@H](C(=O)N[C@H](CCCCN)C(=O)N[C@@H](CCCN=C(N)N)C(=O)CCl)C(C)C,Potency,[3],0.0891 µM (active)
CC(=O)NC(CC(C)C)C(=O)NC(CC(C)C)C(=O)NC(C=O)CCCN=C(N)N (centres undefined),Potency,[3],inactive
COc1cc2c(cc1OC)[C@@H]1O[C@](CCCCN3C(=O)c4ccccc4C3=O)(C2)Oc2c1c(=O)oc1ccc(F)cc21,Potency,[1],inactive
same,Potency,[2],inactive
O=C(Nc1cccc2ccccc12)O[C@@H]1CO[C@H]2[C@@H]1OC[C@@H]2NS(=O)(=O)c1ccc2ccccc2c1,Potency,[3],69.8 µM (active)
same,Potency,[4],inactive
same,Potency,[5],inactive
O=C(O)c1ccc(-c2cccc(C(F)(F)F)c2)cc1,Potency,[3],inactive
same,Potency,[4],inactive
same,Potency,[5],inactive
same,Potency,[6],inactive
same,Potency,[7],inactive
O=C(O)c1cccc(-c2cc(C(F)(F)F)ccc2Cl)c1,Potency,[3],inactive
same,Potency,[4],inactive
same,Potency,[5],inactive
same,Potency,[6],inactive
same,Potency,[7],inactive
